# According to ChEMBL document CHEMBL3988442, “University of Dundee, Small-Polar-MMV Screening Library” (2021):
# For some of these results: Measured potencies and affinities stand elsewhere.
# Experiments:
# [1] = target: Protein translocase subunit SecA (Escherichia coli (strain K12)) (UniProt P10408); assay: Assay to Identify E. coli SecA ATPase Inhibitors; format: functional; design: scale not given: direction of the effect not stated beside the values; conditions: 30 µM
# [2] = target: T1, Ubiquitin-activating enzyme e1, putative (Leishmania donovani (strain BPK282A1)) (UniProt E9BSI1); assay: Leishmania donovani Ubiquitin Activating Enzyme (LdE1); format: functional; design: scale not given: direction of the effect not stated beside the values; conditions: 30 µM
# T1 sequence (whole entry): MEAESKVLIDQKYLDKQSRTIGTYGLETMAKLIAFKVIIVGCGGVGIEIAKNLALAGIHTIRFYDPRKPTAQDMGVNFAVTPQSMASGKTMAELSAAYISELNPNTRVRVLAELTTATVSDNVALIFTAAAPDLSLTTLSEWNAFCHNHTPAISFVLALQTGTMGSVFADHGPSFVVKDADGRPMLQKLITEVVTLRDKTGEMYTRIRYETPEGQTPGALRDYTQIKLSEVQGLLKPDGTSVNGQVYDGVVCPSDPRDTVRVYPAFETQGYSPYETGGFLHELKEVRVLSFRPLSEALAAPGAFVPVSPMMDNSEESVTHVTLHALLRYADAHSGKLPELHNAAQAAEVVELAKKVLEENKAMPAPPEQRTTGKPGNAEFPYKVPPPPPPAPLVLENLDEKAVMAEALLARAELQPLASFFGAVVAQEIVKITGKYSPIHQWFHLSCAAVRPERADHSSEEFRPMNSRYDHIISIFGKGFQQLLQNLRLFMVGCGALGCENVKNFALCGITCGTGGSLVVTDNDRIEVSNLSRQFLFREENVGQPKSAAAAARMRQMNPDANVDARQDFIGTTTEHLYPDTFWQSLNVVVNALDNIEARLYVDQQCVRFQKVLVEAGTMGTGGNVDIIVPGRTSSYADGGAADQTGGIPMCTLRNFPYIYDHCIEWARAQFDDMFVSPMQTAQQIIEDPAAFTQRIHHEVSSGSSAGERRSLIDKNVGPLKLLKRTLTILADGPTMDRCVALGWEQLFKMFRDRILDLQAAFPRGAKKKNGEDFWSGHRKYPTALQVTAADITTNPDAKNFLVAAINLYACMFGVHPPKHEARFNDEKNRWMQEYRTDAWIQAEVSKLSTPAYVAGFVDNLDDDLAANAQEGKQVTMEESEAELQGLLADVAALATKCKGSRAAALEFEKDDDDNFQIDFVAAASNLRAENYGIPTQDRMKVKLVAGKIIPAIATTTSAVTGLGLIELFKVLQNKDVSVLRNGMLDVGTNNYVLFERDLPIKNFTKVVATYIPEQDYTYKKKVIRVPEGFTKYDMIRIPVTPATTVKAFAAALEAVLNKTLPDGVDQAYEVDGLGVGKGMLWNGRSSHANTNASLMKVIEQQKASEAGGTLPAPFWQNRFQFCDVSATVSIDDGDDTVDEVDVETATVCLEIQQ
# [3] = target: AMP-activated protein kinase, AMPK (Homo sapiens) (UniProt P54646+O43741+P54619+Q9UGJ0+Q9Y478+Q13131+Q9UGI9); assay: AMP-dependent Kinase enzyme assay. An in vitro enzyme assay that detects ADP turnover that is directly proportional to AMPK activity. This uses naive AMPK that is activated during the assay with MK-8722; format: functional; design: scale not given: direction of the effect not stated beside the values; conditions: 30 µM
# [4] = target: Sialic acid-binding Ig-like lectin 9 (Homo sapiens) (UniProt Q9Y336); assay: Hs-Siglec9 ALPHAscreen SOP 20170721; design: scale not given: direction of the effect not stated beside the values; conditions: 10 µM
# Chain of Sialic acid-binding Ig-like lectin 9 (Homo sapiens) (Q9Y336 whole entry): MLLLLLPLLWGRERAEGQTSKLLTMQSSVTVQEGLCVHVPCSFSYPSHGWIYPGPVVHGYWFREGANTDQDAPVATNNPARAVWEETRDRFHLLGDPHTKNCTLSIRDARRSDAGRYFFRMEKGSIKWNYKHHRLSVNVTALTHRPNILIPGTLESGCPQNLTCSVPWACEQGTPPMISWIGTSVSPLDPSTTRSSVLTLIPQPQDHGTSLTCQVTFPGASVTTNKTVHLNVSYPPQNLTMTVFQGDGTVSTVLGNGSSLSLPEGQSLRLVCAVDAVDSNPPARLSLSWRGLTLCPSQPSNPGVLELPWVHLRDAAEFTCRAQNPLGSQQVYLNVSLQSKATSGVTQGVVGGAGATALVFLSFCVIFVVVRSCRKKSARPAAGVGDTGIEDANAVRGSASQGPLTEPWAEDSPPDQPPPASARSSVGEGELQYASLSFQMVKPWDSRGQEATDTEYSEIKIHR
# Trypanosoma cruzi = assay: Trypanosoma cruzi phosphomannomutase and mannose-1-phosphate guanylyltransferase assay; format: functional; design: scale not given: direction of the effect not stated beside the values; conditions: 10 µM
# [5] = target: T2, Arginase-2, mitochondrial (Homo sapiens) (UniProt P78540); assay: in vitro enzyme assay to detect the production of urea directly proportional to the activity of Arginase II; format: functional; design: scale not given: in the data most compounds retested in dose-response had high values
# T2 sequence (whole entry): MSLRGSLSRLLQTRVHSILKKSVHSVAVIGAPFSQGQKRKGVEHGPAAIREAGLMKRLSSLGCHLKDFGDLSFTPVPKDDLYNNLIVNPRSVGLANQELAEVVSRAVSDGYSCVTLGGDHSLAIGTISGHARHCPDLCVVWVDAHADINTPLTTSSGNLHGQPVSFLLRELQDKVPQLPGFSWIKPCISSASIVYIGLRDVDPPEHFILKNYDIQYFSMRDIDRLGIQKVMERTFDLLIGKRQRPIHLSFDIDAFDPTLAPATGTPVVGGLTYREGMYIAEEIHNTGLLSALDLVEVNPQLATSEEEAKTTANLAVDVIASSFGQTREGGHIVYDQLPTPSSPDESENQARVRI
# [6] = target: T3, Proteasome subunit beta (Trypanosoma cruzi) (UniProt O96673); assay: Trypanosoma cruzi proteasome chymotrypsin-like activity (TcProtChymo) assay.; format: functional; design: scale not given: in the data most compounds retested in dose-response had high values; conditions: 9.37 µM
# T3 sequence (whole entry): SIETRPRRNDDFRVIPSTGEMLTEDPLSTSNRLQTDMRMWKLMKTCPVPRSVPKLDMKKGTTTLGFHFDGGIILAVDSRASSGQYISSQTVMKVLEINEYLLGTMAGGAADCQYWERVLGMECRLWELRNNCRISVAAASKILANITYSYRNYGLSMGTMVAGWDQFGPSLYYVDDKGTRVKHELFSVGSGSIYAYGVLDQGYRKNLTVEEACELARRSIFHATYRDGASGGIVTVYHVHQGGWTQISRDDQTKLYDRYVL
# Homo sapiens = species: Homo sapiens; assay: To identify inhibition of the IFN signalling (Jak-Stat) pathway via expression of an eGFP reporter gene under the control of an IFN-stimulated response element (ISRE) containing MxA promoter.; format: functional; design: scale not given: direction of the effect not stated beside the values; conditions: 30 µM
# [7] = target: T4, Tyrosyl-tRNA synthetase, putative (Trypanosoma cruzi (strain CL Brener)) (UniProt Q4DSP6); assay: Trypanosoma cruzi tyrosyl tRNA synthetase (TcYRS) _High Tyrosine SOP; format: functional; design: scale not given: in the data most compounds retested in dose-response had high values; conditions: 30 µM
# T4 sequence (whole entry): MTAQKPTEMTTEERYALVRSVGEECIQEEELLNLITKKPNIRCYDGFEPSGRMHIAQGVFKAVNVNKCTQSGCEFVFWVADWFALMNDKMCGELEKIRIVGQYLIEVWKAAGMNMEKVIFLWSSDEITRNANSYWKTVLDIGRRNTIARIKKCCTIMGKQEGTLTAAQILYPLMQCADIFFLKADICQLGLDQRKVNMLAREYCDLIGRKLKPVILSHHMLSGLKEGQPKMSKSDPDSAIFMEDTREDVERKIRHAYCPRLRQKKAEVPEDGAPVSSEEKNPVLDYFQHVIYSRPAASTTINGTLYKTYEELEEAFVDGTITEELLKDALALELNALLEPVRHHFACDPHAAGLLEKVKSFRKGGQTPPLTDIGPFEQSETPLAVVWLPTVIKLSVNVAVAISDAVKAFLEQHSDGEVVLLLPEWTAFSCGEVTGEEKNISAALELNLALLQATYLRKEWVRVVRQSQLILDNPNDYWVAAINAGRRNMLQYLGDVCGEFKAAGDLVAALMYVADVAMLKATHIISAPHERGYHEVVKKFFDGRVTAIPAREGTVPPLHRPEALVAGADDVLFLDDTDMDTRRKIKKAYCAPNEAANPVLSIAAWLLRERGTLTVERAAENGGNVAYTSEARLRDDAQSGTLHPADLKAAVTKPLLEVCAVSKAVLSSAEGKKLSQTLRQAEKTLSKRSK
# [8] = target: T4, Tyrosyl-tRNA synthetase, putative (Trypanosoma cruzi (strain CL Brener)); assay: Trypanosoma cruzi tyrosyl tRNA synthetase (TcYRS) SOP; format: functional; design: scale not given: direction of the effect not stated beside the values; conditions: 30 µM
# [9] = target: Chromo domain-containing protein 1 (Saccharomyces cerevisiae (strain ATCC 204508 / S288c) (Baker's yeast)) (UniProt P32657); assay: ScCHD-1 Enzyme Inhibition Assay; format: functional; design: scale not given: in the data most compounds retested in dose-response had high values; conditions: 30 µM
# Chain of Chromo domain-containing protein 1 (Saccharomyces cerevisiae (strain ATCC 204508 / S288c) (Baker's yeast)) (P32657 whole entry, the tested form may be a part): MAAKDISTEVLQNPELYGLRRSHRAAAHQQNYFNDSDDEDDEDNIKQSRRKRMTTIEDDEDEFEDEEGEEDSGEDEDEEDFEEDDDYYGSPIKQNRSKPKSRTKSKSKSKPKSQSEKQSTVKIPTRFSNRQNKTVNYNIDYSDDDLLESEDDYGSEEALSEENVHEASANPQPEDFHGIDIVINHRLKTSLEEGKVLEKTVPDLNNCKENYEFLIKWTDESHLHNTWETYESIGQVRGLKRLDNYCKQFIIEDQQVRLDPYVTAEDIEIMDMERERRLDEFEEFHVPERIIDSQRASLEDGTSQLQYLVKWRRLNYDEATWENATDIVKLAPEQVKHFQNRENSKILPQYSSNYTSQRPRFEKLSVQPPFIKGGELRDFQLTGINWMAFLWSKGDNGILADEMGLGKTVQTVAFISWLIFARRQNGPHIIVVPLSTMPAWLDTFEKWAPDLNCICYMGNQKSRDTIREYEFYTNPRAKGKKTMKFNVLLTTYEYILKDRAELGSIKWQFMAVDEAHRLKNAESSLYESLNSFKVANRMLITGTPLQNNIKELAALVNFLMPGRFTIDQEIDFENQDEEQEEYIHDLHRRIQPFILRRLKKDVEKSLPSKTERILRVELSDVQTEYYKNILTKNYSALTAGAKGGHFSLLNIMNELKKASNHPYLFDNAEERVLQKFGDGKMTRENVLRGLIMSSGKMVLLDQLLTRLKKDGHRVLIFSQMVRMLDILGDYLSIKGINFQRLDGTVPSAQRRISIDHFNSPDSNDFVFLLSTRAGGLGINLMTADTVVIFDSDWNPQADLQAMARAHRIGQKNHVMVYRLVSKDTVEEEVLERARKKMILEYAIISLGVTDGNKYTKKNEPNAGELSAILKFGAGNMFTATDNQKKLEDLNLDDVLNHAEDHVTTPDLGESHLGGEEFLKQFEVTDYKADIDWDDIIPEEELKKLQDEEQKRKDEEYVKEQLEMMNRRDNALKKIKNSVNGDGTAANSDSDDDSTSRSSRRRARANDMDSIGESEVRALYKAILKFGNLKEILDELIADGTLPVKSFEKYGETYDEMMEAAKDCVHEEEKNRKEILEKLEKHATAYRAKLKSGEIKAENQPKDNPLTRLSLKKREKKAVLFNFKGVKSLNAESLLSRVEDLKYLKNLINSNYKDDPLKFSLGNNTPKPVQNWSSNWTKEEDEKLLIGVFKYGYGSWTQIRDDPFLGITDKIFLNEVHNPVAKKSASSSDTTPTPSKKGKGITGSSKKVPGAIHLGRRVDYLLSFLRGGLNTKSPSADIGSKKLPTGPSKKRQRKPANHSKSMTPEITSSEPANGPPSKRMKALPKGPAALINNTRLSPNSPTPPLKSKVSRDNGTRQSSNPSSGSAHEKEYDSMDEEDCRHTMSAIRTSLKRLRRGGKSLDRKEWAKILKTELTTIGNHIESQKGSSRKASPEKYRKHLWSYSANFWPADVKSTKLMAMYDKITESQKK
# [10] = target: T5, Methionyl-tRNA synthetase, putative (Leishmania donovani (strain BPK282A1)) (UniProt E9BF75); assay: Leishmania donovani Methionine tRNA synthetase (LdMetRS):v7. Dose response assay; format: functional; design: conc 80 nM, time 150 minutes
# T5 sequence (whole entry): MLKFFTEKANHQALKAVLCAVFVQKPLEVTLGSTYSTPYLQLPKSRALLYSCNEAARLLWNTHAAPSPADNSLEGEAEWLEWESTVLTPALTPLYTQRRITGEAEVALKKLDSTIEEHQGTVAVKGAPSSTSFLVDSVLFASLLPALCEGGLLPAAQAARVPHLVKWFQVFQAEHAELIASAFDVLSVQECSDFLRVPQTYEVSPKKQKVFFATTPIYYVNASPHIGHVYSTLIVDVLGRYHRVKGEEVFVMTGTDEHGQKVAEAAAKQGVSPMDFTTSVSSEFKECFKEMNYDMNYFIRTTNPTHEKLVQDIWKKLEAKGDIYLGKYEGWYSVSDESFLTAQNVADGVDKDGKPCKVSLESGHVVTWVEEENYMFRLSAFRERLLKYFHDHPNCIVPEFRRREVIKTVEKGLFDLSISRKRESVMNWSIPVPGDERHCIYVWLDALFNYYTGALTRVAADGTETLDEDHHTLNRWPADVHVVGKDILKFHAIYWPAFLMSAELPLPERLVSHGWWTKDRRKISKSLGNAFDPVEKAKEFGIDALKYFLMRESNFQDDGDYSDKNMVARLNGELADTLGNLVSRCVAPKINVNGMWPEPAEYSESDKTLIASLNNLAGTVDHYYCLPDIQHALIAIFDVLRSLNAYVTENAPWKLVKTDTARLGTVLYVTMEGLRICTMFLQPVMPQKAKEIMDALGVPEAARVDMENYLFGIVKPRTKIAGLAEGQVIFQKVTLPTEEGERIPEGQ
# Chain of Protein translocase subunit SecA (Escherichia coli (strain K12)) (P10408 whole entry): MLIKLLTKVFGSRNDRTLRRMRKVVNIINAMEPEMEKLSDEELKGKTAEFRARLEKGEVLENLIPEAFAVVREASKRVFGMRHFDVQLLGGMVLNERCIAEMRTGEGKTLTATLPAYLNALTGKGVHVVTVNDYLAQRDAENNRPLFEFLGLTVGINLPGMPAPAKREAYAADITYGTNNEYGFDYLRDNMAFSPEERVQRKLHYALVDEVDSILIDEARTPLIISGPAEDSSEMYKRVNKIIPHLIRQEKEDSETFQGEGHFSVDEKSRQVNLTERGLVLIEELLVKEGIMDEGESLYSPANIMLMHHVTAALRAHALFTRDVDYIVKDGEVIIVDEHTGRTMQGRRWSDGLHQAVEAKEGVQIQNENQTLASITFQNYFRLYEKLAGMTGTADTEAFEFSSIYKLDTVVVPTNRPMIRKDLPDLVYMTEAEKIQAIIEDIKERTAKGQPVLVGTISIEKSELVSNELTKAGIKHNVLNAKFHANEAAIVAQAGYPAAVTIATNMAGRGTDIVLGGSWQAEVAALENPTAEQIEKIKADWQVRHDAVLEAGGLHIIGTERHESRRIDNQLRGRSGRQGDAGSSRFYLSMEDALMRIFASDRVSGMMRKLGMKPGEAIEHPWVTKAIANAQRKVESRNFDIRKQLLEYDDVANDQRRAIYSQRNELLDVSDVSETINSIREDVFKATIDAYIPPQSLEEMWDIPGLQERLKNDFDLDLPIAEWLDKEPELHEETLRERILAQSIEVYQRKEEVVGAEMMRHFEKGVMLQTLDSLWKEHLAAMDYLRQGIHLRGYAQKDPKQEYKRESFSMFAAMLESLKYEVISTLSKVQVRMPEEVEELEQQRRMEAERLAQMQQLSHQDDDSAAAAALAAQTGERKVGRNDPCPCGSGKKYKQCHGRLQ
SMILES,Percent Effect [1] [%],Percent Effect [2] [%],Percent Effect [3] [%],Percent Effect [4] [%],Percent Effect (Trypanosoma cruzi) [%],Percent Effect ([5]; 30 µM) [%],Percent Effect ([5]; 33.3 µM) [%],Percent Effect [6] [%],Percent Effect (Homo sapiens) [%],Percent Effect [7] [%],Percent Effect [8] [%],Percent Effect [9] [%],PXC50 ([10]; MAX_EFFECT 4.275534442),PXC50 ([10]; MAX_EFFECT 11.44366197)
O=c1[nH]c2c(c(=O)n1C1CCCCC1)CCC2NCCc1ccccc1 (stereo unspecified),-2.86,1.33,-8.89,6.39,2.75,1.62,-3.35,2.22,-14.6,-3.17,0,-3.17,–,–
CNC(=O)[C@H]1C[C@@H]2CN(C(=O)c3cscn3)C[C@@H]2N1S(C)(=O)=O,-2.22,5.33,0.103,9.01,-4.05,4.87,-27.1,5.64,-13,4.17,-52.5,-3.61,–,–
FC1(F)CCN(Cc2ccncc2)CC12CCN(Cc1ccccn1)C2 (stereo unspecified),-7.03,0,-0.894,2.49,-5.96,–,0.319,5.35,17.3,-3.24,-5.13,-2.99,< 4,< 4
CN(Cc1ccco1)[C@@H]1CN(Cc2ccco2)[C@@H]2CCCO[C@H]12,-1.09,2.67,15.3,-0.135,-5.71,-2.7,3.03,13.5,2.84,4.25,11.5,-5.52,–,–
Cn1cc(CC2CCN(C(=O)NCc3cn4ccsc4n3)C2)cn1 (stereo unspecified),-6.21,13.2,-5.79,-0.407,5.36,2.7,-18.9,12.2,4.6,6.38,18.2,-14.5,–,–
